From PubChem BioAssay (NCATS)
Values joined by “and” are separate entries in the source; they are usually repeats but may differ in a detail not shown here. Equal values may be shown once. Inconclusive results are not listed. Active and inactive are the calls of the source. Unless noted, calls follow the shape of the dose curve; as a rule, active = well fitted curve in the direction sought with a large enough effect; inconclusive = small, poorly fitted or top-dose-only effect, or another doubt; inactive = no such curve, though single readings can be large; an effect the other way counts as inactive or inconclusive.

How the values were obtained:
[1] = Cell Viability - NIH 3T3 (AID 541); details: NIH 3T3 cell viability, qHTS; activity change, negative = cytotoxicity: at 92.2 µM (top of the series);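 also: plate controls were DMSO alone for no effect and tamoxifen positive control for full effect; nearly all actives have a fitted effect of over 25% in size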
Procedure, shortened: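 Mouse NIH 3T3 fibroblasts, 1000 cells/well, rested 5 hr at 37 °C, then exposed to compound for 40 hr at 37 °C in complete medium. Viability read as intracellular ATP by CellTiter-Glo luminescence; AC50 from Hill-equation fits of concentration-response data.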

[2] = Cell Viability - SH-SY5Y (AID 544); details: SH-SY5Y neuroblastoma cell viability; viability change, negative = cytotoxic: at 92.2 µM (top of the series);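 also: 0% = DMSO alone and -100% = 100 µM tamoxifen; nearly all actives have a fitted effect of over 55% in size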
Procedure, shortened: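 SH-SY5Y human neuroblastoma cells (1500/well) incubated 5 h, then compound-treated 40 h at 37 °C in complete medium. Viability read as intracellular ATP by CellTiter-Glo luminescence after 20 min; AC50 from Hill-equation fits of qHTS concentration-response.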

[3] = Cell Viability - LYMP2-001 (AID 921);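 also: 0% = DMSO only and full inhibition = tetraoctylammonium bromide control wells; nearly all actives have a fitted effect of over 70% in size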
Procedure, shortened: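 qHTS, 1536-well; lymphoblastoid cells, 24 hr compound, 37 C; ATP by CellTiter-Glo, 30 min RT; luminescence; Hill-fit AC50.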

[4] = Cell Viability - LYMP1-003 - Assay at 40 hr (AID 964); also: % is scaled to controls: 0 for no effect and ±100 for the full control effect; nearly all actives have a fitted effect of over 60% in size
Procedure, shortened: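 LYMP1-003 human lymphoblastoid cells, 2500/well, preincubated 5 h at 37 C, then treated with compound for 40 h at 37 C. Intracellular ATP read by CellTiter-Glo luminescence after 30 min at room temperature; AC50 from Hill-equation fits.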

[5] = Cell Viability - LYMP2-004 (AID 966);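 also: plate controls were DMSO only for no effect and tetraoctylammonium bromide control for full effect; nearly all actives have a fitted effect of over 65% in size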
Procedure, shortened: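 Lymphoblastoid LYMP2-004 cells, 2500 per well, were preincubated for 5 hr and then treated with compound for 24 h at 37 C in complete medium. Viability was read as cellular ATP by CellTiter-Glo luminescence, and AC50 values were taken from Hill fits to concentration-response data.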

[6] = Cell Viability - LYMP2-015 (AID 971);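 also: 0% = DMSO only and full effect = 92 µM tetraoctylammonium bromide; nearly all actives have a fitted effect of over 55% in size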
Procedure, shortened: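 LYMP2-015 human lymphoblastoid cells (2500/well) in complete medium, compound-treated 24 h at 37 C; viability read as cellular ATP by CellTiter-Glo luminescence after 30 min at room temperature. AC50 from Hill-equation fits of qHTS concentration-response data.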

[7] = Cell Viability - LYMP2-017 (AID 972); also: % is scaled to controls: 0 for no effect and ±100 for the full control effect; nearly all actives have a fitted effect of over 55% in size
Procedure, shortened: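 LYMP2-017 human lymphoblastoid cells (2500/well) settled 5 hr at 37 C, then exposed to compound 24 hr at 37 C in complete medium. Viability taken as intracellular ATP by CellTiter-Glo luminescence after 30 min at RT; AC50 from Hill fits.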

[8] = Cell Viability - LYMP2-025 (AID 976);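 also: plate controls were DMSO only for no effect and tetraoctylammonium bromide control for full effect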
Procedure, shortened: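 Human lymphoblastoid LYMP2-025 cells, 2500/well, exposed 24 h at 37 C in complete medium in 1536-well qHTS. Viability as cellular ATP by CellTiter-Glo luminescence; AC50 from Hill fits of concentration-response data.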

[9] = Cell Viability - LYMP2-006 (AID 978); also: % is scaled to controls: 0 for no effect and ±100 for the full control effect; nearly all actives have a fitted effect of over 60% in size
Procedure, shortened: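 Concentration-dependent loss of intracellular ATP in a human lymphoblastoid line after 24 hr treatment at 37 C was measured by CellTiter-Glo luminescence, with AC50 values obtained from standard Hill-equation modelling.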

[10] = Cell Viability - LYMP2-010 (AID 981); also: % is scaled to controls: 0 for no effect and ±100 for the full control effect; nearly all actives have a fitted effect of over 55% in size
Procedure, shortened: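 Human lymphoblastoid LYMP2-010 cells (2500/well) treated 24 h at 37 C in complete medium; viability read as intracellular ATP by CellTiter-Glo luminescence. AC50 from Hill fits of concentration-response data; tetraoctylammonium bromide positive control.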

[11] = Cell Viability - LYMP2-012 (AID 982)
[12] = Cell Viability - LYMP2-014 (AID 983);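 also: plate controls were DMSO only for no effect and 92 µM tetraoctylammonium bromide for full effect; nearly all actives have a fitted effect of over 50% in size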
Procedure, shortened: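 LYMP2-014 human lymphoblastoid cells, 2500/well, treated 24 h at 37 C in complete medium; viability by CellTiter-Glo ATP luminescence after 30 min at room temperature. AC50 from Hill fits of qHTS concentration-response; tetraoctylammonium bromide positive control.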

[13] = Cell Viability - LYMP2-022 (AID 987)
Procedure, shortened: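 LYMP2-022 lymphoblastoid cells (2500/well, complete medium) were treated with compounds for 24 hours at 37 C; intracellular ATP was then read by CellTiter-Glo luminescence after 30 min at room temperature. AC50 values were derived from Hill-equation fits.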

[14] = qHTS assay for small molecule agonists of retinoid X receptor alpha signaling (AID 588544; calls by dose curve); details: HEK293T RXRa-UAS-bla, beta-lactamase reporter, 18 h; 530 nm emission
[15] = target: Retinoic acid receptor RXR-alpha (Homo sapiens) (UniProt P19793); assay: as above
[16] = target: Thyroid hormone receptor beta (Homo sapiens) (UniProt P10828); assay: qHTS assay for small molecule agonists of thyroid hormone receptor beta signaling (AID 588545; calls by dose curve)
Procedure, shortened: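 Agonist activity was read as beta-lactamase CCF4 fluorescence (405 ex, 460/530 em), scaled between DMSO (0%) and 10 nM T3 (100%), then Hill-fitted for EC50 and efficacy. HEK 293 TR-UAS-bla cells in 2% charcoal/dextran FBS medium were exposed 18 h at 37 C.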

[17] = target: Thyroid hormone receptor beta (Homo sapiens) (UniProt P10828); assay: qHTS assay for small molecule antagonists of thyroid hormone receptor beta signaling (AID 588547; active = well fitted inhibition curve with a large enough effect in the signal ratio, with a control signal flat, not every such curve was filed as active; the % refers to the signal ratio;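 also: cells stimulated with 0.4 nM T3 agonist during compound exposure; % is scaled to controls: 0 for no effect and ±100 for the full control effect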); details: TR-UAS-bla HEK293, beta-lactamase ratio, antagonist mode, 18 h
Procedure, shortened: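 Inhibition of T3-driven (0.4nM final) beta-lactamase reporter activity was measured over 0.59 nM to 92 uM compound after 18 h at 37 C. The cells were GripTite HEK293 TR-UAS-bla in charcoal/dextran-stripped serum, with CCF4 ratio read-out and IC50 from Hill fits.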

[18] = target: Voltage-gated inwardly rectifying potassium channel KCNH2 (Homo sapiens) (UniProt Q12809); assay: qHTS Assay for Small Molecule Inhibitors of the Human hERG Channel Activity (AID 588834);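 also: top concentration of the series differs between compounds; % is scaled to controls: 0 for no effect and ±100 for the full control effect; lower thallium flux fluorescence means stronger hERG block; nearly all actives have a fitted effect of over 50% in size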
Procedure, shortened: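 Measured: FluxOR fluorescence after thallium stimulation in U2OS cells transduced with hERG by baculovirus. Compounds pre-incubated around 10 min; medium Opti-MEM with 2% FCS. AC50 from Hill equation.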

[19] = qHTS assay for small molecule antagonists of retinoid X receptor alpha signaling (AID 588546; active = well fitted inhibition curve with a large enough effect in the signal ratio, with a control signal flat, not every such curve was filed as active; the % refers to the signal ratio;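 also: cells stimulated with 9-cis-retinoic acid as agonist; % is scaled to controls: 0 for no effect and ±100 for the full control effect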); details: HEK293T RXRa-UAS-bla, beta-lactamase ratio, antagonist mode; measured here: W530 green channel, cytotoxicity proxy
Procedure, shortened: (§1)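 Beta-lactamase reporter inhibition, read as CCF4 fluorescence ratio (ex 405, em 460/530 nm) after 2 h at RT. HEK293T UAS-bla cells, 2500/well, were stimulated with 9-cis-RA at 500 or 100 nM final alongside test compound for 18 h at 37 C.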

[20] = target: Retinoic acid receptor RXR-alpha (Homo sapiens) (UniProt P19793); assay: as above; details: HEK293T RXRa-UAS-bla, beta-lactamase ratio, antagonist mode
Procedure, shortened: as §1

Chain of Voltage-gated inwardly rectifying potassium channel KCNH2 (Homo sapiens) (Q12809 whole entry, looked up): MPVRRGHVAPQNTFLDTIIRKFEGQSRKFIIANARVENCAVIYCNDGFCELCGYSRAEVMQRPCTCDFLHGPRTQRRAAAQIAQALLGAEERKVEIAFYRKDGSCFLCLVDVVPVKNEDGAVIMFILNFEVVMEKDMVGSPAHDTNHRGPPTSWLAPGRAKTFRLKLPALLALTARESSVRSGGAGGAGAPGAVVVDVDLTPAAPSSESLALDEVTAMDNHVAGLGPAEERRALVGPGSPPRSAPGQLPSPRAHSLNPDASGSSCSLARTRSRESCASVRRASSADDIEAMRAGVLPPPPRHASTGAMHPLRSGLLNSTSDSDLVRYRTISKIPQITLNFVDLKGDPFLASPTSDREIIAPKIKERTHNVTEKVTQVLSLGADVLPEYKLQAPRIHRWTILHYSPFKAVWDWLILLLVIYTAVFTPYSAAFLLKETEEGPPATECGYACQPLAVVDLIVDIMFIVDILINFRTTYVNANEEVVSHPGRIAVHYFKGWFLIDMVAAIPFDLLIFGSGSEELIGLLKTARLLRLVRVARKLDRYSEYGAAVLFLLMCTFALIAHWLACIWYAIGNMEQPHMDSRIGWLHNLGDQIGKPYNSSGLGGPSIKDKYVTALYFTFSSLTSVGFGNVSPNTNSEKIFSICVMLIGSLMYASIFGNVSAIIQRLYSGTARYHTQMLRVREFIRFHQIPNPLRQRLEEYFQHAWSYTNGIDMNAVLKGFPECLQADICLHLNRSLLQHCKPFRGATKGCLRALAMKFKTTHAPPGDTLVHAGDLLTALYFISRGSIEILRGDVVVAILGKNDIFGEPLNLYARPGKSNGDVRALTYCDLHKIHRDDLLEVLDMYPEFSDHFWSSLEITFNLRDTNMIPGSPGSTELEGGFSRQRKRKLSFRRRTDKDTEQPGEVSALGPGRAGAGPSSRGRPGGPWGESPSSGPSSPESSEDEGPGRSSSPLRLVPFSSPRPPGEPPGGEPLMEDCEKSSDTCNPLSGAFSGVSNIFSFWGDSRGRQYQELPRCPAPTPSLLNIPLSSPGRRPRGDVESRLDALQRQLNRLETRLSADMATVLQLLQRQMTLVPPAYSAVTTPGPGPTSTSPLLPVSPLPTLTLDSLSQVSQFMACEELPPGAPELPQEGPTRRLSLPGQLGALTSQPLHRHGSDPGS
Chain of Thyroid hormone receptor beta (Homo sapiens) (P10828 whole entry, looked up): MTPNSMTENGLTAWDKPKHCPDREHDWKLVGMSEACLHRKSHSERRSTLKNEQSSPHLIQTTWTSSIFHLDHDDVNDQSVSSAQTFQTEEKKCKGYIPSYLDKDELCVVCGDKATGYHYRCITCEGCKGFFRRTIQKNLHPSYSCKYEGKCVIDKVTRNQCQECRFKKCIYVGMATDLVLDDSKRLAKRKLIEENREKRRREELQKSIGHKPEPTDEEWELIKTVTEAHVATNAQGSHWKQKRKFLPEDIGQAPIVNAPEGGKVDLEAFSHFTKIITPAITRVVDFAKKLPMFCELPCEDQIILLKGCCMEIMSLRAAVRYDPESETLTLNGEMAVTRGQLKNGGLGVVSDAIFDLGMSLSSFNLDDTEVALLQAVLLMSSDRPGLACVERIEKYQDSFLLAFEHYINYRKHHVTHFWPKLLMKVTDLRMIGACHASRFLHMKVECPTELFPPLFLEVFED
Chain of Retinoic acid receptor RXR-alpha (Homo sapiens) (P19793 whole entry, looked up): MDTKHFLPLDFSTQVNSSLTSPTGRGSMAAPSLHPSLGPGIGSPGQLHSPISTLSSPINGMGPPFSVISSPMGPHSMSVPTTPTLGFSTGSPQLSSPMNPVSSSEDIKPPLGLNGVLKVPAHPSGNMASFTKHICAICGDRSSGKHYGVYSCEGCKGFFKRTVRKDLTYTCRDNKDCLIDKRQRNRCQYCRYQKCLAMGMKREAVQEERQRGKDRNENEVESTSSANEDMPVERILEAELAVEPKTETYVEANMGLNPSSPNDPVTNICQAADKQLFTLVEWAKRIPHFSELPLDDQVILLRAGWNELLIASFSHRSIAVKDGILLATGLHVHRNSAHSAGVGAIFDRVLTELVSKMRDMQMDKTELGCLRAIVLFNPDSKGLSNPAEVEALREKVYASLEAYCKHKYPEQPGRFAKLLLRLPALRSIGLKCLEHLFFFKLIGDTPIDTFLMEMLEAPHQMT

O=C(O)c1cccc(Cl)c1
-9.83%: max response [14]
inactive: Potency [1] | Potency [2] | Potency [3] | Potency [4] | Potency [5] | Potency [6] | Potency [7] | Potency [8] | Potency [9] | Potency [10] | Potency [11] | Potency [12] | Potency [13] | outcome [15] | Potency [16] | activity change % (negative = inhibition) [17] 7.72% | Potency [18]

CCCCCC[N+](=O)[O-]
inactive: Potency [1] | Potency [2] | Potency [3] | Potency [4] | Potency [5] | Potency [6] | Potency [7] | Potency [8] | Potency [9] | Potency [10] | Potency [11] | Potency [12] | Potency [13] | outcome [15] | Potency [16] | max response [20] -13.3% | activity change % (negative = inhibition) [17] -9.74% | Potency [18]
-16.5%: max response [14]
-11.1%: max response [19]

ClC(Cl)Br
inactive: Potency [1] | Potency [2] | Potency [3] | Potency [4] | Potency [5] | Potency [6] | Potency [7] | Potency [8] | Potency [9] | Potency [10] | Potency [11] | Potency [12] | Potency [13] | outcome [15] | Potency [16] | max response [20] 5.56% | activity change % (negative = inhibition) [17] 9.06% | Potency [18]
-4.86%: max response [14]
1.73%: max response [19]

Oc1ccc(Cl)c(Cl)c1Cl
inactive: Potency [1] | Potency [2] | Potency [3] | Potency [4] | Potency [5] | Potency [6] | Potency [7] | Potency [8] | Potency [9] | Potency [10] | Potency [11] | Potency [12] | Potency [13] | outcome [15] | Potency [16] | activity change % (negative = inhibition) [17] 14.5% | Potency [18]
-5.29%: max response [14]

Nc1ccc(-c2ccc(N)cc2)cc1
-10.1%: max response [14]
inactive: Potency [1] | Potency [2] | Potency [3] | Potency [4] | Potency [5] | Potency [6] | Potency [7] | Potency [8] | Potency [9] | Potency [10] | Potency [11] | Potency [12] | Potency [13] | outcome [15] | max response [20] 0.312% | activity change % (negative = inhibition) [17] 12.4% | Potency [18]
-2.33%: max response [19]

O=C(Cl)c1ccccc1F
6.73%: max response [14]
inactive: Potency [1] | Potency [2] | Potency [3] | Potency [4] | Potency [5] | Potency [6] | Potency [7] | Potency [8] | Potency [9] | Potency [10] | Potency [11] | Potency [12] | Potency [13] | outcome [15] | Potency [16] | max response [20] 13.4% | activity change % (negative = inhibition) [17] -5.22% | Potency [18]
-4.19%: max response [19]

N#C/C(N)=C(/N)C#N
inactive: Potency [1] | Potency [2] | Potency [3] | Potency [4] | Potency [5] | Potency [6] | Potency [7] | Potency [8] | Potency [9] | Potency [10] | Potency [11] | Potency [12] | Potency [13] | outcome [15] | Potency [16] | max response [20] 2% | activity change % (negative = inhibition) [17] -2.94% | Potency [18]
-2.22%: max response [19]
-4.63%: max response [14]

Cc1cnc[nH]1
2.59%: max response [14]
-10.6%: max response [19]
inactive: Potency [1] | Potency [2] | Potency [3] | Potency [4] | Potency [5] | Potency [6] | Potency [7] | Potency [8] | Potency [9] | Potency [10] | Potency [11] | Potency [12] | Potency [13] | outcome [15] | Potency [16] | max response [20] 4.17% | activity change % (negative = inhibition) [17] 8% | Potency [18]

CCCCC#N
inactive: Potency [1] | Potency [2] | Potency [3] | Potency [4] | Potency [5] | Potency [6] | Potency [7] | Potency [8] | Potency [9] | Potency [10] | Potency [11] | Potency [12] | Potency [13] | outcome [15] | max response [20] 11.5% | activity change % (negative = inhibition) [17] -12.9% | Potency [18]
-4.26%: max response [19]
2.48%: max response [14]

O=Cc1ccc(Cl)cc1Cl
inactive: Potency [1] | Potency [2] | Potency [3] | Potency [4] | Potency [5] | Potency [6] | Potency [7] | Potency [8] | Potency [9] | Potency [10] | Potency [11] | Potency [12] | Potency [13] | outcome [15] | Potency [16] | max response [20] 2.38% | activity change % (negative = inhibition) [17] 0.009% | Potency [18]
-13.3%: max response [19]
-11.7%: max response [14]

CC(C)OS(C)(=O)=O
inactive: Potency [1] | Potency [2] | Potency [3] | Potency [4] | Potency [5] | Potency [6] | Potency [7] | Potency [8] | Potency [9] | Potency [10] | Potency [11] | Potency [12] | Potency [13] | outcome [15] | max response [20] 0.937% | activity change % (negative = inhibition) [17] 8.49% | Potency [18]
-2.85%: max response [14]
5.36%: max response [19]

c1ccc2c(c1)CCNC2
-4.26%: max response [19]
inactive: Potency [1] | Potency [2] | Potency [3] | Potency [4] | Potency [5] | Potency [6] | Potency [7] | Potency [8] | Potency [9] | Potency [10] | Potency [11] | Potency [12] | Potency [13] | outcome [15] | max response [20] 19.2% | Potency [18]
-9.85%: max response [14]

O=[N+]([O-])c1ccc2c3c(cccc13)CC2
20.4% and -8.69%: max response [14]
-3.8% and -0.996%: max response [19]
inactive: Potency [3] | Potency [4] | Potency [5] | Potency [6] | Potency [7] | Potency [8] | Potency [9] | Potency [10] | Potency [11] | Potency [12] | Potency [13] | outcome [15] | Potency [16] | max response [20] 28.1% and 10.3% | activity change % (negative = inhibition) [17] -2.33% and 7.31% | Potency [18]

Nc1ccc(Cl)c(Cl)c1
3.91%: max response [14]
2.84%: max response [19]
inactive: Potency [1] | Potency [2] | Potency [3] | Potency [4] | Potency [5] | Potency [6] | Potency [7] | Potency [8] | Potency [9] | Potency [10] | Potency [11] | Potency [12] | Potency [13] | outcome [15] | Potency [16] | max response [20] -9.29% | activity change % (negative = inhibition) [17] 2.33% | Potency [18]
